For 17 compounds, outcome and AC50 results are on record in PubChem BioAssay (EPA / NIEHS).

For orientation: AC50 means the concentration at which the activity in the assay is half-maximal.

Each structure is given as a SMILES string. Activity calls are given as the source filed them. How the source made its calls: active means hit-call score of the fitted dose curve at least 0.9, where 1 is the maximum; inactive means score below 0.9.

A short description of assay [1]: CCTE_Padilla_ZF_Score.Edema: CCTE's 144 Hour Post-fertilization zebrafish Assay Score for Edema Malformation, Padilla Lab (AID 2284406). The method in brief:
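Edema scored at 6 dpf by two blinded observers under a stereo microscope, in single outbred wild-type larvae exposed from 6-8 hpf in sealed wells (Hanks', 26C, 14:10 h light) and chemical-free after a 5 dpf rinse.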

Assay [2] is described as follows: CCTE_Padilla_ZF_Score.Spine: CCTE's 144 Hour Post-fertilization zebrafish Assay Score for Spine Malformation, Padilla Lab (AID 2284407). The method in brief: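 Spine malformation scored at 6 dpf by two independent blinded observers under stereomicroscope, after static sealed exposure from 6–8 hpf at 26C in Hanks' solution with rinse on 5 dpf. Positive-direction fit against DMSO control.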

Assay [3] can be described thus: CCTE_Padilla_ZF_Score.Swim_bladder: CCTE's 144 Hour Post-fertilization zebrafish Assay Score for Swim Bladder Malformation, Padilla Lab (AID 2284408). The method in brief:
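Swim bladder inflation scored at 6 dpf by two blinded observers under a stereo microscope. Exposure ran from 6–8 hpf in sealed wells of 10% Hanks' at 26C, with rinsing at 5 dpf; DMSO served as baseline.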

The nature of assay [4]: CCTE_Padilla_ZF_Score.Position: CCTE's 144 Hour Post-fertilization zebrafish Assay Score for Position, Padilla Lab (AID 2284409). Summed up:
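Wild-type zebrafish embryos (with chorions) exposed singly from 6–8 hpf in sealed wells of Hanks' solution at 26C, rinsed at 5 dpf. At 6 dpf, blinded assessors scored abnormal water-column position by brightfield stereomicroscopy, relative to DMSO.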

Assay [5] in a line: CCTE_Padilla_ZF_Score.Living: CCTE's 144 Hour Post-fertilization zebrafish Assay Score for Viability, Padilla Lab (AID 2284410).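 Further: larval death at 6 dpf judged by absent heartbeat or coagulation.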 Summed up: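 Mortality at 6 dpf, judged as absent heartbeat or coagulation by two blinded observers, after sealed static exposure beginning at 6–8 hpf at 26C. Larvae were rinsed free of chemical at 5 dpf, and activity was fitted relative to DMSO.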

Assay [6] is described as follows: CCTE_Padilla_ZF_Score.General: CCTE's 144 Hour Post-fertilization zebrafish Assay Score for General Malformation, Padilla Lab (AID 2284411). Summed up:
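Malformation, death and hatching were scored at 6 dpf by two blinded observers under a stereo microscope. Embryos were dosed singly from 6-8 hpf in sealed plates of 10% Hanks' at 26C and rinsed on 5 dpf; DMSO baseline.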

Assay [7] can be described thus: CCTE_Padilla_ZF_Score.Tail: CCTE's 144 Hour Post-fertilization zebrafish Assay Score for Tail Malformation, Padilla Lab (AID 2284414). Summed up:
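Tail malformations were scored at 6 dpf by two blinded assessors under a stereo microscope. Chorionated embryos had been exposed from 6-8 hpf in sealed wells of 10% Hanks' at 26 C, then rinsed free of chemical at 5 dpf.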

Assay [8] in a line: CCTE_Padilla_ZF_Score.Blood_pooling: CCTE's 144 Hour Post-fertilization zebrafish Assay Score for Blood Pooling, Padilla Lab (AID 2284415). The method in brief: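 Blood pooling was scored at 6 dpf under a stereo microscope by two blinded assessors, fitted upward against DMSO. Single embryos were dosed at 6–8 hpf in 10% Hanks', kept sealed at 26C (14:10 h cycle) and rinsed at 5 dpf.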

Assay [9] is described as follows: CCTE_Padilla_ZF_Score.Any: CCTE's 144 Hour Post-fertilization zebrafish Assay Score for Any Mortality or Malformation, Padilla Lab (AID 2284416). Summed up:
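Wild-type zebrafish embryos with chorions, one per well in 10% Hanks' from 6–8 hpf, dosed in sealed plates at 26 C, 14:10 h light:dark; rinsed at 5 dpf; blinded scoring at 6 dpf for death or malformation, versus DMSO.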

For assay [10], the system named is TTR (gene 7276). In words: CCTE_GLTED_hTTR_0.125uM: CCTE's human Transthyretin (hTTR) Inhibition Assay, with 0.125uM TTR, Great Lakes Toxicology and Ecology Division (GLTED) Lab (AID 2284431).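 Further: hits lower the fluorescence signal relative to DMSO baseline.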 The method in brief: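 Activity is defined as decreased ANSA fluorescence (ex 380, em 475) from human transthyretin, 0.125uM, following 2-hour chemical exposure in a cell-free setup, with DMSO as baseline.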

Assay [11] is described as follows: Tanguay_ZF_120hpf_DP24: Oregon State University Tanguay Lab 24 Hour Post-fertilization zebrafish Assay for Delayed Development (AID 2284390). Summed up:
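Scored at 24 hpf as a binary present/absent call of delayed development by brightfield, with dead embryos not assessed. Embryos (5D wild type, chorion removed with pronase at 4 hpf) dosed statically from 6 hpf at 28 C in 0.64% DMSO.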

Assay [12] is described as follows: Tanguay_ZF_120hpf_AXIS: Oregon State University Tanguay Lab 120 Hour Post-fertilization zebrafish Assay for Axial Malformation (AID 2284398). Summed up:
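Scoring was binary (present or absent) for body-axis defects, judged by brightfield imaging at 120 hpf in surviving larvae. Exposure was static at 28C from 6 hpf in chorion-free 5D wild-type embryos, with 0.64% DMSO vehicle.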

Assay [13] in a line: Tanguay_ZF_120hpf_BRN: Oregon State University Tanguay Lab 120 Hour Post-fertilization zebrafish Assay for Brain Region Malformation (AID 2284402). The method in brief: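 Binary brightfield scoring of brain malformation at 120 hpf in 5D wild-type larvae, chorion removed with pronase at 4 hpf. Static exposure began at 6 hpf, 28C, sealed plates, DMSO 0.64% (vol/vol) as vehicle baseline.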

A short description of assay [14]: Tanguay_ZF_120hpf_TCHR: Oregon State University Tanguay Lab 120 Hour Post-fertilization zebrafish Assay for Touch Responsive (AID 2284403). Summed up:
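Binary touch-response calls are made at 120 hpf in 5D wild-type zebrafish larvae. These larvae were dechorionated with pronase and exposed singly from 6 hpf in sealed, dark plates at 28 °C with 0.64% DMSO final; dead embryos are excluded.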

The nature of assay [15]: Tanguay_ZF_120hpf_ANY: Oregon State University Tanguay Lab 120 Hour Post-fertilization zebrafish Assay for Any Mortality and Malformation (AID 2284404). The method in brief:
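Dechorionated Tropical 5D wild-type embryos, one per well from 6 hpf, static exposure in sealed, dark plates at 28C until 120 hpf, 0.64% DMSO final. Brightfield scoring of mortality and malformations as binary presence/absence, pooling 13 morphology endpoints.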

Assay [16] can be described thus: CCTE_Padilla_ZF_Score.Craniofacial: CCTE's 144 Hour Post-fertilization zebrafish Assay Score for Craniofacial Malformation, Padilla Lab (AID 2284405). The method in brief:
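Craniofacial defects were scored at 6 dpf by two blinded observers using stereomicroscopy. Exposure of wild-type embryos began at 6–8 hpf in sealed wells of 10% Hanks' solution at 26C, with chemical removed by rinsing at 5 dpf.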

On to `NCC(F)(F)C(F)(F)C(F)(F)C(F)(F)C(F)(F)C(F)(F)C(F)(F)C(F)(F)F`, for which the outcome in assay [1], in [2], in [3], in [4], in assay [6] and in assay [7] was inactive. Besides, the call in [8] was inactive. The half-maximal activity concentration (AC50) in assay [5] is 32.4 µM (active); in [9], 32.9 µM (active).

On to `CCCCCCCC/C=C\CCCCCCCC(=O)N(C)CC(=O)O`, for which the AC50 in assay [10] is 3.75 µM (active).

For the compound `O=C(c1ccccc1)c1ccc(O)cc1O`, the result in assay [6] was inactive. Besides, in assay [10], the AC50 was 0.0464 µM (active).

Take `CCC(Cc1c(I)cc(I)c(N)c1I)C(=O)O` (centres undefined): in assay [10], the half-maximal activity concentration (AC50) was 2.1 µM (active).

As to `O=C(O)C(F)(F)C(F)(F)C(F)(F)C(F)(F)C(F)(F)C(F)(F)C(F)F`, the compound was called inactive in assay [1], in assay [2], in assay [3], in assay [4], in assay [5] and in assay [6]. In addition, the compound was called inactive in assay [7] and in [8].

Regarding `C=C(C)C(=O)OCC(F)(F)C(F)(F)C(F)(F)C(F)F`, the compound was classed as inactive in assay [1], in [2], in [3], in assay [4], in [5] and in assay [6]. Also, the compound was called inactive in assay [7] and in assay [8].

`O=C(O)CCC(F)(F)C(F)(F)C(F)(F)F`: the call in assay [11], in [12], in assay [13], in assay [14], in assay [15] and in assay [1] was inactive. Also, the compound was classed as inactive in [2], in assay [3], in assay [4], in assay [5], in assay [6] and in [7]. For the same compound, in assay [8], the compound was classed as inactive. In addition, in assay [9], the AC50 was 77.1 µM (active).

Turning to `O=C(Cl)C(F)(F)C(F)(F)C(F)(F)C(F)(F)C(F)(F)C(F)(F)C(F)(F)F`, the compound was classed as inactive in [16], in assay [2], in [3], in assay [4], in [5] and in assay [6]. Also, the call in assay [7] and in assay [8] was inactive. For the same compound, in assay [1], the half-maximal activity concentration (AC50) was 86.8 µM (active).

Turning to `CCN=c1cc2oc3cc(NCC)c(C)cc3c(-c3ccccc3C(=O)OCC)c-2cc1C`, the concentration at half-maximal activity (AC50) in assay [10] is 32.2 µM (active).

`O=C(O)C(F)(F)C(F)(F)C(F)(F)C(=O)O`: the call in assay [11], in assay [12], in [13], in assay [14], in assay [15] and in assay [1] was inactive. In addition, the compound was called inactive in assay [2], in assay [3], in assay [4], in [5], in assay [6] and in assay [7]. In addition, the compound was classed as inactive in assay [8] and in [9].

In the case of `CN1CN(C)CN(C)C1`, in assay [6], the compound was called inactive.

For `CCOC(=O)CC(=O)C(F)(F)C(F)(F)F`, the compound was called inactive in assay [11], in [12], in assay [13], in assay [14], in assay [15] and in assay [1]. The call in assay [2], in assay [3], in assay [4], in assay [5], in assay [6] and in [7] was inactive. In assay [8], the compound was called inactive.

Turning to `C=CC(=O)OCC(F)(F)C(F)(F)C(F)(F)COC(=O)C=C`, the AC50 in [11] is 14.1 µM (active); in assay [13] it was 4.29 µM (active); in assay [15], 5.92 µM (active); in [5], 10 µM (active). In addition, the outcome in assay [12], in assay [14], in assay [1], in [2], in assay [3] and in [4] was inactive. Besides, the compound was classed as inactive in [6], in assay [7] and in assay [8].

As for `O=C(O)C(F)(F)OC(F)(F)C(F)(F)OC(F)(F)C(F)(F)OC(F)(F)F`, the outcome in [1], in assay [2], in assay [3], in assay [4], in assay [5] and in assay [6] was inactive. For the same compound, the outcome in assay [7] and in assay [8] was inactive.

For `O=C(F)C1(F)C(F)(F)C(F)(F)C(F)(F)C(F)(F)C1(F)F`, the compound was classed as inactive in assay [11], in assay [12], in [13], in assay [14], in assay [15] and in assay [1]. The result in [2], in assay [3], in [4], in assay [5], in assay [6] and in [7] was inactive. Also, in assay [8], the call was inactive.

On to `CC(C)CCCC(C)CCO` (centres undefined), for which, in [6], the result was inactive.

Regarding `C=CC(=O)OCC(F)(F)C(F)(F)C(F)(F)C(F)(F)C(F)(F)C(F)(F)C(F)(F)C(F)F`, the compound was classed as inactive in assay [11], in [12], in [13], in assay [14], in assay [15] and in assay [1]. Also, the compound was classed as inactive in assay [2], in assay [4], in assay [5], in [6], in assay [7] and in [8]. For the same compound, in assay [3], the AC50 was 102 µM (active).
